PubChem BioAssay (NCATS)
Inconclusive results are not listed. The source made the active and inactive calls. Calls come from the whole dose curve; as a rule, active = well fitted activation curve with a large enough effect; inconclusive = small, poorly fitted or top-dose-only effect; inactive = no such curve, though single readings can be large or run the other way.

The compounds below were run against Cellular tumor antigen p53 (Homo sapiens) (UniProt P04637) (assay: Primary qHTS for small molecule compounds that upregulate eGFP-tagged delta133p53alpha (in N-terminal) cells. (AID 2060322; note: nearly all actives have a fitted effect of over 75% in size;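 for activation: series mostly up to about 56 µM; 0% = DMSO vehicle and 100% = reference activator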)). Conditions: NCI-H358 eGFP-delta133p53alpha fluorescence, 24 h; activation: stronger effect = higher value.
Sequence of Cellular tumor antigen p53 (Homo sapiens) (P04637 whole entry, looked up): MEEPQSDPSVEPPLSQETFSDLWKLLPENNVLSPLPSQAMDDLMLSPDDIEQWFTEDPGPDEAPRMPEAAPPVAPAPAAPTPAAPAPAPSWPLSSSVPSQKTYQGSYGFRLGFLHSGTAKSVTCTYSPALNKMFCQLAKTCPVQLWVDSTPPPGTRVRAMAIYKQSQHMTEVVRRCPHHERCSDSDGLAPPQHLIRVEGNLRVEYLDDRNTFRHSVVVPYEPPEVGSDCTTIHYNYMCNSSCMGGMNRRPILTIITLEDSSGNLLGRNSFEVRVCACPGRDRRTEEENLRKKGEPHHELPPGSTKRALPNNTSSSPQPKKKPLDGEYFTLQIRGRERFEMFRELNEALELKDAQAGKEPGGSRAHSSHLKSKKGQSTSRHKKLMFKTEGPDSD
Summary of the method: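 NCI-H358 cells pre-induced 24 h with 10 ng/ml doxycycline to express N-terminal eGFP-delta133p53alpha, then dosed 24 h at 37C without doxycycline; fixed, Hoechst-stained, GFP intensity by laser scanning cytometry, normalized to DMSO (0%) and 57.5 uM 5-azacytidine (100%).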
Potency is the fitted concentration of half-maximal effect.

| Compound | activation | Potency |
| --- | --- | --- |
| C[C@@H](O)[C@H]1C(=O)N2C(C(=O)O)=C([C@H]3CCCO3)S[C@H]12 | -8.47% (inactive) | – |
| O=C(CCCl)NCc1ccccc1 | -0.565% (inactive) | – |
| CCn1cc(C(=O)O)c(=O)c2cnc(N3CCNCC3)nc21 | 0.837% (inactive) | – |
| CC(C)n1c(C=C[C@H](O)C[C@H](O)CC(=O)O)c(-c2ccc(F)cc2)c2ccccc21 | -24.6% (inactive) | – |
| CC1(C)O[C@H]2C[C@@H]3[C@H]4CCC5=CC(=O)C=C[C@]5(C)[C@@]4(F)[C@@H](O)C[C@]3(C)[C@]2(C(=O)CO)O1 | 8.11% (inactive) | – |
| CN(C)CCC=C1c2ccccc2COc2ccc(CC(=O)O)cc21 | 16.8% (inactive) | – |
| CC(Oc1c(Cl)cccc1Cl)C1=NCCN1 (stereo not drawn) | 3.35% (inactive) | – |
| NC(CS)C(=O)O (stereo not drawn) | -24.3% (inactive) | – |
| O=C(c1ccco1)N1CCNCC1 | -10.9% (inactive) | – |
| O=C(O)C1=CO[C@@H](O[C@@H]2O[C@H](CO)[C@H](O)[C@H](O)[C@H]2O)[C@@H]2C(CO)=CC[C@H]12 | 30.5% (inactive) | – |
| CS[C@H]1SC[C@@H]2C(=O)N(C)[C@H](C(C)C)C(=O)OC[C@H](NC(=O)c3cnc4ccccc4n3)C(=O)N[C@H](C)C(=O)N(C)[C@@H]1C(=O)N(C)[C@H](C(C)C)C(=O)OC[C@H](NC(=O)c1cnc3ccccc3n1)C(=O)N[C@H](C)C(=O)N2C | – | 0.0343 µM (active) |
| O=C(c1cc(O)c(O)c(O)c1)c1ccc(O)c(O)c1O | 23.2% (inactive) | – |
| O=C1C(c2[nH]c3ccccc3c2O)=Nc2ccccc21 | -0.565% (inactive) | – |
